# Measured values published in PubChem BioAssay AID1159580 (chemical genetic matrix, 2015).
# The whole screen tested about 5,500 compounds, of which about 2,000 (36%) were called active. Roughly 18% stayed inconclusive and do not appear here. This is one part of the list. Unmarked numbers belong to inactive results. No stated cut-off is given here; in the data, active means normalized growth mostly below about 0.91 (no sharp cut-off); inconclusive means no clear call, values can overlap the other calls; inactive means mostly above about 0.92.
# Assay: chemical genetic growth profiling, strain panel (AID 1159580);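 further: tested at 20 µM; growth read once vehicle control cultures reached saturation at 30 °C; 1 = growth at the plate median or of vehicle wells; lower values mean less growth of the strain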
# Conditions: growth OD
smiles,measurement,setting,value
O=c1cc(-c2ccccc2)oc2c(O)c(O)ccc12,normalized growth,"S. cerevisiae deletion strains, locus YJR066W, strain TOR1, active compounds read low",0.985
same,normalized growth,"S. cerevisiae deletion strains, locus YJR075W, strain HOC1, active compounds read low",1.01
same,normalized growth,"S. cerevisiae deletion strains, locus YKL009W, strain mrt4, active compounds read low",0.96
same,normalized growth,"S. cerevisiae deletion strains, locus YKL068W, active compounds read low",0.976
same,normalized growth,"S. cerevisiae deletion strains, locus YKL085W, strain MDH1 (second series), active compounds read low",0.986
same,normalized growth,"S. cerevisiae deletion strains, locus YKL085W, strain MDH1, active compounds read low",0.986
same,normalized growth,"S. cerevisiae deletion strains, locus YKL160W, strain elf1, active compounds read low",0.986
same,normalized growth,"S. cerevisiae deletion strains, locus YKR001C, strain vps1, active compounds read low",0.89 (active)
same,normalized growth,"S. cerevisiae deletion strains, locus YKR026C, strain gcn3, active compounds read low",0.993
same,normalized growth,"S. cerevisiae deletion strains, locus YKR091W, strain srl3, active compounds read low",0.995
same,normalized growth,"S. cerevisiae deletion strains, locus YLL001W, strain dnm1, active compounds read low",0.984
same,normalized growth,"S. cerevisiae deletion strains, locus YLL026W, active compounds read low",1
same,normalized growth,"S. cerevisiae deletion strains, locus YLL041C, strain sdh2, active compounds read low",0.987
same,normalized growth,"S. cerevisiae deletion strains, locus YLR027C, strain aat2, active compounds read low",0.999
same,normalized growth,"S. cerevisiae deletion strains, locus YLR039C, strain RIC1, active compounds read low",0.499 (active)
same,normalized growth,"S. cerevisiae deletion strains, locus YLR058C, strain SHM2, active compounds read low",0.938
same,normalized growth,"S. cerevisiae deletion strains, locus YLR102C, strain apc9, active compounds read low",0.99
same,normalized growth,"S. cerevisiae deletion strains, locus YLR113W, strain HOG1, active compounds read low",1.01
same,normalized growth,"S. cerevisiae deletion strains, locus YLR221C, strain rsa3, active compounds read low",0.994
same,normalized growth,"S. cerevisiae deletion strains, locus YLR258W, strain gsy2, active compounds read low",0.987
same,normalized growth,"S. cerevisiae deletion strains, locus YLR262C, strain YPT6 (second series), active compounds read low",0.661 (active)
same,normalized growth,"S. cerevisiae deletion strains, locus YLR262C, strain YPT6, active compounds read low",0.593 (active)
same,normalized growth,"S. cerevisiae deletion strains, locus YLR268W, strain sec22, active compounds read low",0.768 (active)
same,normalized growth,"S. cerevisiae deletion strains, locus YLR320W, strain mms22, active compounds read low",1.01
same,normalized growth,"S. cerevisiae deletion strains, locus YLR330W, strain CHS5, active compounds read low",0.985
same,normalized growth,"S. cerevisiae deletion strains, locus YLR342W, strain FKS1 (second series), active compounds read low",0.764 (active)
same,normalized growth,"S. cerevisiae deletion strains, locus YLR342W, strain FKS1, active compounds read low",0.987
same,normalized growth,"S. cerevisiae deletion strains, locus YLR357W, strain rsc2, active compounds read low",0.914
same,normalized growth,"S. cerevisiae deletion strains, locus YLR370C, strain arc18, active compounds read low",0.99
same,normalized growth,"S. cerevisiae deletion strains, locus YLR371W, strain rom2, active compounds read low",0.848 (active)
same,normalized growth,"S. cerevisiae deletion strains, locus YLR384C, strain iki3, active compounds read low",0.989
same,normalized growth,"S. cerevisiae deletion strains, locus YLR418C, strain cdc73, active compounds read low",0.789 (active)
same,normalized growth,"S. cerevisiae deletion strains, locus YML016C, strain PPZ1, active compounds read low",0.952
same,normalized growth,"S. cerevisiae deletion strains, locus YML032C, strain rad52, active compounds read low",1.01
same,normalized growth,"S. cerevisiae deletion strains, locus YML120C, strain ndi1, active compounds read low",0.973
same,normalized growth,"S. cerevisiae deletion strains, locus YML124C, strain tub3, active compounds read low",0.999
same,normalized growth,"S. cerevisiae deletion strains, locus YMR058W, strain fet3, active compounds read low",0.966
same,normalized growth,"S. cerevisiae deletion strains, locus YMR078C, strain ctf18, active compounds read low",0.961
same,normalized growth,"S. cerevisiae deletion strains, locus YMR125W, strain sto1, active compounds read low",0.984
same,normalized growth,"S. cerevisiae deletion strains, locus YMR129W, active compounds read low",0.989
same,normalized growth,"S. cerevisiae deletion strains, locus YMR205C, strain PFK2, active compounds read low",1
same,normalized growth,"S. cerevisiae deletion strains, locus YMR223W, strain ubp8, active compounds read low",0.953
same,normalized growth,"S. cerevisiae deletion strains, locus YMR231W, strain pep5, active compounds read low",0.968
same,normalized growth,"S. cerevisiae deletion strains, locus YMR307W, strain GAS1, active compounds read low",0.709
same,normalized growth,"S. cerevisiae deletion strains, locus YNL067W, strain RPL9B, active compounds read low",0.955
same,normalized growth,"S. cerevisiae deletion strains, locus YNL071W, strain lat1, active compounds read low",0.985
same,normalized growth,"S. cerevisiae deletion strains, locus YNL153C, strain GIM3, active compounds read low",0.988
same,normalized growth,"S. cerevisiae deletion strains, locus YNL183C, strain NPR1, active compounds read low",1.01
same,normalized growth,"S. cerevisiae deletion strains, locus YNL209W, strain ssb2, active compounds read low",0.979
same,normalized growth,"S. cerevisiae deletion strains, locus YNL233W, strain BNI4, active compounds read low",0.922
same,normalized growth,"S. cerevisiae deletion strains, locus YNL248C, strain rpa49, active compounds read low",0.982
same,normalized growth,"S. cerevisiae deletion strains, locus YNL250W, strain rad50, active compounds read low",0.966
same,normalized growth,"S. cerevisiae deletion strains, locus YNL271C, strain bni1, active compounds read low",0.972
same,normalized growth,"S. cerevisiae deletion strains, locus YNL298W, strain CLA4, active compounds read low",0.972
same,normalized growth,"S. cerevisiae deletion strains, locus YNL307C, strain MCK1, active compounds read low",0.982
same,normalized growth,"S. cerevisiae deletion strains, locus YNL322C, strain KRE1 (second series), active compounds read low",0.993
same,normalized growth,"S. cerevisiae deletion strains, locus YNR049C, strain mso1, active compounds read low",0.993
same,normalized growth,"S. cerevisiae deletion strains, locus YNR052C, strain pop2, active compounds read low",0.916
same,normalized growth,"S. cerevisiae deletion strains, locus YOL006C, strain TOP1, active compounds read low",0.545
same,normalized growth,"S. cerevisiae deletion strains, locus YOL012C, strain htz1",0.521
same,normalized growth,"S. cerevisiae deletion strains, locus YOL147C, strain pex11, active compounds read low",0.977
same,normalized growth,"S. cerevisiae deletion strains, locus YOR001W, strain rrp6, active compounds read low",0.972
same,normalized growth,"S. cerevisiae deletion strains, locus YOR061W, strain CKA2, active compounds read low",0.921
same,normalized growth,"S. cerevisiae deletion strains, locus YOR069W, strain VPS5, active compounds read low",0.971
same,normalized growth,"S. cerevisiae deletion strains, locus YOR070C, strain gyp1, active compounds read low",0.982
same,normalized growth,"S. cerevisiae deletion strains, locus YOR080W, strain dia2, active compounds read low",0.996
same,normalized growth,"S. cerevisiae deletion strains, locus YOR083W, strain WHI5, active compounds read low",0.968
same,normalized growth,"S. cerevisiae deletion strains, locus YOR106W, strain vam3, active compounds read low",0.853 (active)
same,normalized growth,"S. cerevisiae deletion strains, locus YOR136W, strain idh2, active compounds read low",0.962
same,normalized growth,"S. cerevisiae deletion strains, locus YOR144C, strain elg1, active compounds read low",0.986
same,normalized growth,"S. cerevisiae deletion strains, locus YOR184W, strain ser1, active compounds read low",0.927
same,normalized growth,"S. cerevisiae deletion strains, locus YOR231W, strain MKK1, active compounds read low",1.06
same,normalized growth,"S. cerevisiae deletion strains, locus YOR265W, strain rbl2, active compounds read low",0.983
same,normalized growth,"S. cerevisiae deletion strains, locus YOR270C, strain vph1, active compounds read low",0.936
same,normalized growth,"S. cerevisiae deletion strains, locus YOR290C, strain snf2, active compounds read low",0.987
same,normalized growth,"S. cerevisiae deletion strains, locus YOR316C, strain cot1, active compounds read low",0.987
same,normalized growth,"S. cerevisiae deletion strains, locus YPL051W, strain arl3, active compounds read low",0.983
same,normalized growth,"S. cerevisiae deletion strains, locus YPL078C, strain atp4, active compounds read low",0.989
same,normalized growth,"S. cerevisiae deletion strains, locus YPL106C, strain sse1, active compounds read low",0.88
same,normalized growth,"S. cerevisiae deletion strains, locus YPL240C, strain hsp82, active compounds read low",0.975
same,normalized growth,"S. cerevisiae deletion strains, locus YPL241C, strain CIN2, active compounds read low",0.987
same,normalized growth,"S. cerevisiae deletion strains, locus YPL256C, strain CLN2, active compounds read low",1.06
same,normalized growth,"S. cerevisiae deletion strains, locus YPR119W, strain clb2, active compounds read low",0.991
same,normalized growth,"S. cerevisiae deletion strains, locus YPR141C, strain kar3, active compounds read low",0.974
same,normalized growth,"S. cerevisiae deletion strains, locus YPR163C, strain tif3, active compounds read low",0.987
same,normalized growth,"S. cerevisiae deletion strains, locus YPR167C, strain met16, active compounds read low",0.993
same,normalized growth,"S. cerevisiae deletion strains, strain wtn01, active compounds read low",0.903
same,normalized growth,"S. cerevisiae strains, strain wild type, active compounds read low",0.834 (active)
